“And” between values parts separate entries of the source, which are not always exact repeats. Equal values may be shown once. Among all 16,000 compounds or so, about 4,000 (25%) were called active. Roughly 26% stayed inconclusive and do not appear here. Calls come from the whole dose curve; as a rule, active = well fitted curve in the direction sought with a large enough effect; inconclusive = small, poorly fitted or top-dose-only effect, or effect the other way; inactive = no such curve, though single readings can be large or run the other way. Not all results are given here.
These molecules were tested against Cytochrome P450 2C9 (Homo sapiens) (UniProt P11712) (assay: Cytochrome panel assay with activity outcomes). Details: recombinant CYP, pro-luciferin dealkylation, luminescence, p450-cyp2c9; series mostly up to 57.1 µM.
Sequence of Cytochrome P450 2C9 (Homo sapiens) (P11712 whole entry, looked up): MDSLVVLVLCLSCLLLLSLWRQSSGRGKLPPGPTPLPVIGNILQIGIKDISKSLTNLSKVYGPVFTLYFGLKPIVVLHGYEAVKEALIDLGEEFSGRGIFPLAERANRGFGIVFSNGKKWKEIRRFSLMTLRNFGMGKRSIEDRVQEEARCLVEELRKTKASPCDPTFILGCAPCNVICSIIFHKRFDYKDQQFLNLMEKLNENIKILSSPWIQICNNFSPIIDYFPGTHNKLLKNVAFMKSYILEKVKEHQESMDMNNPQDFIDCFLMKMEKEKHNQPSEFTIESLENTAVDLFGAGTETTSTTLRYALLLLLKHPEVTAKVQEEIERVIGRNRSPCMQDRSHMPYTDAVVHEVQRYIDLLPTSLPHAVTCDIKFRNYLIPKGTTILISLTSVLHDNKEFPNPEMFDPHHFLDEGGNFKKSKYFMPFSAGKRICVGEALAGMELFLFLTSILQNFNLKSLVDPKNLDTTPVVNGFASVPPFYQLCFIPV
For `O=[N+]([O-])c1ccc2c(N=Nc3ccc4ccccc4c3O)c(O)cc(S(=O)(=O)O)c2c1`, the AC50 was 3.16 µM (active).
With `O=C(CSc1nnc(-c2ccncc2)n1Cc1ccccc1)Nc1nccs1` the AC50 was 10 µM (active).
`O=C(c1sc2ccccc2c1Cl)N(Cc1ccccc1)C1CCS(=O)(=O)C1` (centres undefined) was tested, and the AC50 was 3.98 µM (active).
`Nc1nc(Cl)cc(N2CCOCC2)n1` was tested, and the AC50 was “inactive”.
For `CS(=O)(=O)Nc1cccc(-c2ccc3ncnc(NCc4cccnc4)c3c2)c1`, the activity, negative = inhibition was -11.8% [at 2.29 µM] (inactive).
`Cc1cccc(Nc2ccccc2C(=O)O)c1C` was tested, and the AC50 was 7.94 µM (active).
With `CCOc1cccc(NC(=O)CSc2nc(C)c3c(c2C#N)CCCC3)c1` the AC50 was “inactive”.
In the case of `O=C(CSc1nc2ccccc2s1)N1c2ccccc2Sc2ccc(C(F)(F)F)cc21`, the AC50 is reported as 3.55 µM (active).
With `CSc1nnnc2ccccc12` the activity, negative = inhibition was 14.9% [at 11.4 µM] (inactive).
With `COc1ccccc1-c1cncnc1N1CCN(C)CC1` the activity, negative = inhibition was 3.41% [at 2.29 µM] (inactive).
`Cn1sc(NC(=O)c2ccccc2)nc1=O` was tested, and the AC50 was 14.1 µM (active).
For `COc1ccc2c(c1)CCCC21NC(=O)N(CC(N)=O)C1=O` (centres undefined), the AC50 was “inactive”.
`O=C1C(O)=C(O)C(=O)C(O)=C1O` was tested, and the AC50 was “inactive”.
With `Cc1cnc(CNc2ncncc2-c2ccoc2)cn1` the activity, negative = inhibition was 6.74% [at 2.29 µM] (inactive).
In the case of `CN(Cc1ccco1)c1ncncc1-c1ccccc1C(F)(F)F`, the activity, negative = inhibition is reported as -7.74% [at 2.29 µM] (inactive).
`COc1ccccc1-c1nccc(-n2ccnc2)n1` was tested, and the activity, negative = inhibition was 6.88% [at 2.29 µM] (inactive).
For `Cn1c(=O)c2c(nc(Cl)n2Cc2ccc(Cl)c(Cl)c2)n(C)c1=O`, the AC50 was 6.31 µM (active).
`c1ccc(SC(Sc2ccccc2)c2ccc3c(c2)OCO3)cc1` was tested, and the AC50 was 3.16 µM (active).
In the case of `CNc1cc(N2CCCCCC2)ccc1[N+](=O)[O-]`, the AC50 is reported as 6.31 µM (active).
In the case of `COc1ccc(O[C@H]2C=C[C@@H](c3ccccc3)O[C@@H]2CON=C(C)C)cc1`, the activity, negative = inhibition is reported as 11.9% [at 11.4 µM] (inactive).
In the case of `C[C@H](C(=O)O)c1cccc(Oc2ccccc2)c1`, the AC50 is reported as “inactive”.
For `CC12CC[C@@H]3c4ccc(OP(=O)(O)O)cc4CCC3C1CCC2=O` (some centres undefined), the activity, negative = inhibition was 15.4% [at 11.4 µM] (inactive).
In the case of `C[C@H]1[C@@H](O)[C@@H](C)\C=C/C=C\C=C/C=C\C=C/C=C\C=C/[C@@H](O[C@H]2O[C@@H](C)[C@@H](O)[C@@H](N)[C@@H]2O)C[C@@H]2O[C@](O)(C[C@@H](O)C[C@@H](O)[C@@H](O)CC[C@@H](O)C[C@@H](O)CC(=O)O[C@H]1C)C[C@@H](O)[C@H]2C(=O)O` (stereo in doubt), the AC50 is reported as “inactive”.
For `CCOc1ccc(NC(=S)N(Cc2ccc(N(C)C)cc2)Cc2ccco2)cc1`, the AC50 was 1 µM (active).
In the case of `COc1cc(/C=C(\C#N)C(N)=O)cc(CSc2nc3ccccc3s2)c1O`, the AC50 is reported as “inactive”.
For `COc1ccc(NC(=O)N2CCC3(CC2)CCN(S(C)(=O)=O)CC3)cc1`, the AC50 was 15.8 µM (active).
For `OCCN(CCO)c1ncnc2nc[nH]c12`, the activity, negative = inhibition was 5.61% [at 11.4 µM] (inactive).
`Cc1ccc(C)c(-c2cc(C(=O)NCc3cccs3)c3ccccc3n2)c1` was tested, and the AC50 was 1.26 µM (active).
With `C[C@@H]1OC2C3=C(C(=O)[C@H]4O[C@@H]4[C@H]3O)[C@@H]1[C@H]1[C@H](C)OC=C3[C@H](O)[C@H]4O[C@H]4/C(=N\OCc4ccccc4)[C@@]321` the activity, negative = inhibition was 13.2% [at 11.4 µM] (inactive).
With `CCN1CCCC1CNC(=O)CCNC(=O)c1cc(OC)c(OC)c(OC)c1` (centres undefined) the AC50 was “inactive”.
For `CCn1c(COc2ccccc2)nnc1SCC(=O)c1cccc([N+](=O)[O-])c1`, the AC50 was 22.4 µM (active).
`CN(C)CCC=C1c2ccccc2C=Cc2ccccc21` was tested, and the AC50 was “inactive”.
With `CC(=O)Oc1cc(C(C)C)c(OCCN(C)C)cc1C` the AC50 was “inactive”.
`CC(C)Oc1cccc(-n2c(CCc3c[nH]c4ccc(Br)cc34)nc3ccccc3c2=O)c1` was tested, and the AC50 was “inactive”.
`O=c1oc2ccccc2cc1-c1csc(NN=C2CCCCC2)n1` was tested, and the AC50 was 3.55 µM (active).
In the case of `COc1ccc(C(=O)NNC(=O)Cc2ccc(-c3ccccc3)cc2)cc1OC`, the AC50 is reported as “inactive”.
In the case of `O=C(c1ccccc1)c1ccc2nc(-c3ccc(NC(=O)c4ccccc4F)cc3)[nH]c2c1`, the AC50 is reported as 4.47 µM (active).
For `CN1CCN(c2ncc3nc(-c4ccc(Cl)cc4)c(=O)n(CCC#N)c3n2)CC1`, the AC50 was “inactive”.
In the case of `COc1ccc(NC(=O)CC2C(=O)N(c3cccc(OC)c3)C(=O)N2C2CCCCC2)cc1` (centres undefined), the AC50 is reported as 15.8 µM (active).
For `O=C(c1ccco1)N1CCC2(CC1)CN(c1cccc(-c3ccccc3)c1)C2`, the AC50 was “inactive”.
For `CC(=O)C1=C(NC(=O)c2ccc(F)cc2)CC2C1C2(C)C` (centres undefined), the AC50 was 3.55 µM (active).
In the case of `CC(=O)Nc1ccc(Nc2ncnc3c2cnn3-c2ccccc2)cc1`, the AC50 is reported as 0.891 µM (active).
In the case of `CCc1cc2c(nc1CC)CCN(CC/C(C)=N/O[C@@H](C)c1cn([C@@H]3COC[C@@H]3O)nn1)C2`, the activity, negative = inhibition is reported as 18.9% [at 11.4 µM] (inactive).
For `Cc1cc(C)n(-c2nc(NCC(C)O)c3c4c(sc3n2)COC(C)(C)C4)n1` (centres undefined), the AC50 was 15.8 µM (active).
In the case of `CC(=O)c1cnc2cc(C)nn2c1C`, the AC50 is reported as “inactive”.
`O=C(O)c1cc(S(=O)(=O)N2CCCCC2)ccc1F` was tested, and the AC50 was “inactive”.
With `CC(=O)Oc1cc(C(F)(F)F)ccc1C(=O)O` the activity, negative = inhibition was 5.83% [at 25.6 µM] (inactive).
For `CC(=O)NCCNc1ccnc(-c2ccccc2C(F)(F)F)n1`, the activity, negative = inhibition was 9.95% [at 2.29 µM] (inactive).
With `CN(C)c1ncnc2ccc(-c3ccoc3)cc12` the activity, negative = inhibition was -6.22% [at 2.29 µM] (inactive).
With `COc1ccc(-c2nc3cnc(N4CCN(C)CC4)nc3n(C)c2=O)cc1` the AC50 was “inactive”.
In the case of `O=C(c1csnn1)N1CCC2(CCCN(c3ccccc3)C2)CC1`, the AC50 is reported as 7.94 µM (active).
For `CSCC[C@@H]1NC(=O)C/C=C\[C@@H](C)COC(=O)[C@H](C)COC1=O`, the activity, negative = inhibition was -7.38% [at 11.4 µM] (inactive).
For `COc1cc(/C=N/NC(N)=O)c(Br)cc1OCC(=O)Nc1ccccc1C`, the AC50 was 3.16 µM (active).
`CCOC(=O)N1CCN(S(=O)(=O)c2ccc(C(=O)Nc3ccc(F)cc3F)cc2)CC1` was tested, and the AC50 was 15.8 µM (active).
For `CCCCCCCCN1C(=O)N(C)C(N(O)C(=O)NC)C1(C)C` (centres undefined), the AC50 was “inactive”.
In the case of `O=S(=O)(O)c1ccc(N=Nc2ccc3c(S(=O)(=O)O)cccc3c2O)c2ccccc12`, the activity, negative = inhibition is reported as -12.3% [at 11.4 µM] (inactive).
With `CCOC(=O)C1=C(c2ccccc2)N=c2s/c(=C\c3ccco3)c(=O)n2C1c1cccs1` (centres undefined) the AC50 was 8.91 µM (active).
In the case of `COc1ccccc1N1CCN(CCCCN2C(=O)c3ccccc3C2=O)CC1`, the AC50 is reported as “inactive”.
`CCOc1ccc(-c2nnn(CC(=O)Nc3cc(OC)ccc3OC)n2)cc1OCC` was tested, and the AC50 was “inactive”.
`CCN1CCN(C(=O)C2c3cc(OC)c(OC)cc3C(=O)N3CCc4ccccc4C23)CC1` (centres undefined) was tested, and the AC50 was “inactive”.
With `COc1c(N2CCN(C(=S)Nc3ccc(F)cc3)C(C)C2)c(F)cc2c(=O)c(C(=O)O)cn(C3CC3)c12` (centres undefined) the AC50 was “inactive”.
For `FC(F)(F)c1ccccc1-c1nc(NC2CC2)c2ccccc2n1`, the activity, negative = inhibition was 12.1% [at 2.29 µM] (inactive).
In the case of `COc1cc2c3c(c1OC)C1(C=CC(=O)C=C1)CC3N(C(=O)c1ccccc1)CC2` (centres undefined), the AC50 is reported as 3.16 µM (active).
For `CCOC(=O)c1cc2c(C(F)(F)F)cc(-c3ccccc3)nc2o1`, the AC50 was 2.24 µM (active).
In the case of `CSc1nncc(/C(C)=N\Nc2ccccc2)n1`, the AC50 is reported as 4.47 µM (active).
`C[C@@H](C(=O)O)c1ccc(C[C@@H]2CCCC2=O)cc1` was tested, and the AC50 was “inactive”.
`CCOC(=O)c1c(C(C)(C)C)oc2ccc(O)cc12` was tested, and the AC50 was 20 µM (active).
With `O=C(CN1CCN(S(=O)(=O)c2ccccc2)CC1)NC(=O)NCc1ccccc1` the AC50 was “inactive”.
With `CN(C)c1ccc(-c2cncnc2Nc2ccc(F)cc2)cc1` the activity, negative = inhibition was -2.26% [at 2.29 µM] (inactive).
With `CN(C)c1ccc(-c2nccc(NCc3cccs3)n2)cc1` the activity, negative = inhibition was -21.1% [at 2.29 µM] (inactive).
With `c1ccc(CN2CC[C@@H](CNc3ncnc4ccccc34)C2)cc1` the activity, negative = inhibition was 22.2% [at 11.4 µM] (inactive).
`CC(=O)N[C@@H](C(=O)O)C(C)(C)SN=O` was tested, and the AC50 was “inactive”.
With `CC(C)Oc1ccc2ccccc2c1C=O` the AC50 was 10 µM (active).
`Cc1noc(C)c1-c1ccc2ncnc(N3CCOCC3)c2c1` was tested, and the activity, negative = inhibition was 7.24% [at 2.29 µM] (inactive).
With `CC1(C)C2([N+](=O)[O-])CN3CC1([N+](=O)[O-])CN(C2)C31CCCC1` the AC50 was “inactive”.
`N#Cc1cccc(-c2cncnc2-n2ccnc2)c1` was tested, and the activity, negative = inhibition was 12.2% [at 2.29 µM] (inactive).
`CC(C)COC[C@H](CN(Cc1ccccc1)c1ccccc1)N1CCCC1` was tested, and the AC50 was “inactive”.
`C[N+](C)(CCCCCC[N+](C)(C)CCCN1C(=O)c2cccc3cccc(c23)C1=O)CCCN1C(=O)c2cccc3cccc(c23)C1=O` was tested, and the AC50 was “inactive”.
`CCN(CC)c1ccc(NC(=O)CSc2nnc3nc(C)cc(C)n23)cc1` was tested, and the AC50 was “inactive”.
`CO[C@H]1COC(=O)[C@@H](Cc2ccccc2)NC(=O)[C@@H](C)COC(=O)CCC[C@@H]1C` was tested, and the activity, negative = inhibition was 18.6% [at 11.4 µM] (inactive).
With `Cn1c(=O)n(-c2cccc(Cl)c2)c(=O)c2c3c(sc21)COC(C)(C)C3` the AC50 was 15.8 µM (active).
With `CC1(C)Cc2c(sc3nc(-c4ccccc4)n(N)c(=O)c23)CO1` the AC50 was 12.6 µM (active).
`CNC(=O)c1ccc(-c2sc3nc(N4CCOCC4)c4c(c3c2N)CC(C)(C)OC4)o1` was tested, and the AC50 was 4.47 µM (active).
`O=C(CSc1nc2ccccc2[nH]1)Nc1c(F)cccc1F` was tested, and the AC50 was 12.6 µM (active).
In the case of `CCc1cc2c(nc1CC)CCN(CC/C(C)=N/O[C@@H](C)c1cn([C@H](CO)Cc3ccccc3)nn1)C2`, the activity, negative = inhibition is reported as 1.31% [at 11.4 µM] (inactive) and -5.84% [at 11.4 µM] (inactive).
For `COc1cccc(C(=O)N(Cc2ccccc2)Cc2cc3cc4c(cc3[nH]c2=O)OCCO4)c1`, the AC50 was 10 µM (active).
For `COc1ccc2c(c1OC)C(=O)O[C@@H]2[C@H]1c2c(cc3c(c2OC)OCO3)CCN1C`, the AC50 was 0.126 µM (active).
`CCOC(=O)C1CN(S(=O)(=O)c2cccc(C(F)(F)F)c2)c2cc(CC(=O)OC)ccc2O1` (centres undefined) was tested, and the AC50 was 6.31 µM (active).
For `N[C@H](C(=O)O)c1nn[nH]n1`, the AC50 was “inactive”.
For `Cc1nc(SCc2cccc(Oc3ccccc3)c2)n[nH]1`, the AC50 was 15.8 µM (active).
For `C=CCn1c(SCc2ccc(C(=O)Nc3ccccc3)cc2)nnc1-c1ccccc1`, the AC50 was 3.98 µM (active).
`Cn1c([N+](=O)[O-])cnc1COC(N)=O` was tested, and the AC50 was “inactive”.
With `CO[C@@H]1COC(=O)C/C=C\[C@@H](C)[C@H](OC)COC(=O)[C@H](COCc2ccccc2)NC(=O)C/C=C\[C@H]1C` the activity, negative = inhibition was 3.17% [at 11.4 µM] (inactive).
With `COCCn1c(=O)c(-c2cccs2)nc2cnc(N3CCN(C)CC3)nc21` the AC50 was “inactive”.

Reference: PubChem BioAssay AID1851 (National Center for Advancing Translational Sciences (NCATS), 2009)
% is set by controls: 0 for no effect and ±100 for the full control effect.
